Source: PubChem (Buhrlage Lab, Dana-Farber Cancer Institute and Novartis Institutes for BioMedical Research (Cambridge, Mass))
An excerpt weighted towards active compounds, which were near 11% of everything screened.
USP17 inh = inhibitors of human USP17 deubiquitinase | inhibition, % at 50 µM | 47,000 tested, 6.5% active | purified USP17, Ub-rhodamine cleavage fluorescence, 3 h
Target sequence (A8MUK1 whole entry, looked up): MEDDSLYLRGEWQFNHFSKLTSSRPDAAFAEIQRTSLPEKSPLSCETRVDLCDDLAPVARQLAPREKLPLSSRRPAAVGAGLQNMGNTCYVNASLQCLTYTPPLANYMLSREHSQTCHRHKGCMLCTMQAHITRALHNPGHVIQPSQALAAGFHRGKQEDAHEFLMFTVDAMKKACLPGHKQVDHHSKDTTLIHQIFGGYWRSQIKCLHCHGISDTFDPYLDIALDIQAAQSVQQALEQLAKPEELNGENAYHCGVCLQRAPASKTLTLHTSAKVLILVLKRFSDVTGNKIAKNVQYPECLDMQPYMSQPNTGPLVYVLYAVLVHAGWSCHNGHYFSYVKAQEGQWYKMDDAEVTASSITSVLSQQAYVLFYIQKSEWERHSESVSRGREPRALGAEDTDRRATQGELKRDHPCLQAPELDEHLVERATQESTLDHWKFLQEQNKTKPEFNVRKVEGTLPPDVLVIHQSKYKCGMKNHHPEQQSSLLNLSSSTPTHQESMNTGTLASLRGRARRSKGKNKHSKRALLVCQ
USP30 inh = human USP30 deubiquitinase inhibition | inhibition, % at 25 µM | purified USP30, Ub-rhodamine cleavage fluorescence | Q70CQ3 | 47,000 tested, 5.3% active | AID 1645860
USP28 inh = inhibitors of human USP28 deubiquitinase. Q96RU2. purified USP28, Ub-rhodamine cleavage fluorescence, 30 min. inhibition, % at 25 µM. 47,000 tested, 3% active
Numbers without * were called inactive; i = inactive; / = no result given. Rule as the data show it: active = inhibition above about 30%; inactive = the rest.

SMILES | USP17 inh | USP30 inh | USP28 inh
Cc1ccccc1C(=O)N1CCN(Cc2cc(=O)n3ccccc3n2)CC1 | -17 | 0 | -1
COc1cc2nc(NC(=O)c3ccc(F)cc3Cl)sc(=O)c2cc1OC | 62* | 92* | 78*
Cc1cc2nc(Oc3ccc(Br)cc3F)c3ccccc3n2n1 | 12 | 11 | 10
COc1ccccc1C(=O)N1CC2CN(S(=O)(=O)c3ccc(C)cc3)CC(C1)O2 | -10 | -9 | -11
O=C(CCc1nc2ccccc2[nH]1)Nc1ccc2c(c1)OCCO2 | 27 | / | /
O=C(c1ccc(F)cc1F)N1CCC(c2nc3c(nnn3Cc3ccccc3)c(=O)[nH]2)CC1 | 0 | 16 | 3
COc1ccc(NC(=O)c2cc3c(CO)cnc(C)c3oc2=Nc2cccc(F)c2)c(OC)c1 | 6 | 33* | 6
Cn1c(=O)c(C(=O)Nc2ccc(Br)cc2)nc2ccccc21 | 12 | 34* | 13
CCCc1nnc(NC(=O)c2cccnc2OCC)s1 | 15 | 21 | -66
O=C(CSc1nnc(-c2ccc3c(c2)OCCCO3)n1C1CC1)N1CCCC1 | -2 | 0 | -6
O=C1CO[C@H]2CN(Cc3ccc4cc[nH]c4c3)C[C@@H]2N1C1CCOCC1 | 7 | 1 | 1
Cc1ccc(NC(=O)Nc2ccc(C)n(CC(=O)Nc3ccccc3)c2=O)cc1 | 89* | / | /
CCN1C(=O)CCCC12CCCN(C(=O)c1ccccc1C)C2 (stereo unspecified) | -1 | 0 | -9
Cc1cc(C)c2c(-n3cccc3)nn(CC(=O)N3CCCCCC3)c2n1 | -2 | 11 | 12
O=C(Cn1c(COc2ccccc2)nc2ccccc21)Nc1ccc(N2CCOCC2)cc1 | 8 | 22 | 8
Cc1scc2nc(C(=O)N3CCCC3)nc(N3CCOCC3)c12 | -28 | -73 | -17
CC(C)n1nnc2cc(S(=O)(=O)N3CCCC(C(=O)NCCc4ccco4)C3)ccc21 (stereo unspecified) | 42* | -30 | 7
CC(=O)N1CC[C@@H]2Oc3ccccc3S(=O)(=O)N(CCN(C)C)[C@H]2CC1 | -9 | -1 | -16
Cc1sc2ncn(CC(=O)N3CCc4ccccc43)c(=O)c2c1C | -63 | -442 | -133
COc1cc(NC(=O)Nc2ccc(-c3nnc(-c4ccccc4)o3)cc2)cc(OC)c1OC | 9 | 0 | -4
O=C(Nc1ccc(OCc2ccccc2)cc1)c1c(F)cccc1Cl | -1 | 25 | 13
Cc1ccc(C)c(OCCOCCN2CCNCC2)c1C | -1 | 6 | 2
Cc1ccc2c(=O)c(C(=O)N3CCCCC3)cn(CC(N)=O)c2n1 | 1 | 0 | -1
O=C(COc1ccc(N2CC(C(=O)NCc3ccc4c(c3)OCO4)CC2=O)cc1)Nc1ccc(F)cc1 (stereo unspecified) | 57* | 57* | 8
Cc1ccc(-n2nc(C(=O)NCc3ccccn3)cc2-c2cccnc2)cc1 | -5 | 3 | 4
SMILES | USP17 inh | USP30 inh | USP28 inh
CCc1cc(C(=O)N2C3CCC(C3)[C@@H]2COc2ccc(F)cc2)no1 (stereo partly specified) | 8 | 27 | 10
O=C(NC(Cc1ccccc1)c1nc2ccccc2[nH]1)c1ccc2ccccc2n1 (stereo unspecified) | / | -8 | 14
Cn1cc(S(=O)(=O)Nc2cnn(Cc3cccc(Cl)c3)c2)cn1 | 31* | 8 | 8
CC(C(=O)NCCc1ccccc1)n1nc(-c2ccccc2)c2cc(Cl)ccc21 (stereo unspecified) | 48* | 55* | 18
O=C(OCC(=O)N1CCCc2ccccc21)c1c(F)cccc1Cl | 10 | 31* | 24
N#Cc1ccc(C(=O)Nc2nnc(C3CCCCC3)s2)cc1 | 15 | 27 | 8
Cc1ccc(S(=O)(=O)N(Cc2ccco2)Cc2cc3cccc(C)c3[nH]c2=O)cc1 | -3 | -15 | -2
CC(C)(C)CC(=O)N1CCC(c2nc3c(nnn3Cc3c(F)cccc3Cl)c(=O)[nH]2)CC1 | 7 | 6 | 1
COc1ccc2oc(C(=O)NC(C)c3ccccn3)c(C)c2c1 (stereo unspecified) | / | -9 | -5
Cc1ccc(NC(=O)Cn2c(-n3nc(C)cc3C)nc3c(c2=O)CCCC3)c(C)c1 | 59* | 31* | 8
O=C(c1cccnc1)c1c(N2CCOCC2)[nH]c(=O)c2ccccc12 | 37* | / | /
CC1=CCC2C(C)(C)CCC[C@]2(C)[C@H]1CO[C@@H](C(=O)O)[C@H](CC(=O)O)C(=O)O (stereo partly specified) | -2 | -80 | 0
COc1ccccc1C(=O)OC(C)C(=O)c1[nH]c(C)c(C(C)=O)c1C (stereo unspecified) | -28 | -62 | 0
CC(C)CC(NC(=O)c1ccccn1)c1nc2ccccc2[nH]1 (stereo unspecified) | -26 | -66 | -26
CCCCOc1ccc(C(=O)Nc2nonc2C)cc1 | -1 | 0 | 9
COc1cccc(OC(C)C(=O)NCc2ccc(-c3ncncc3-c3cc(C)no3)cc2)c1 (stereo unspecified) | 2 | 19 | 12
O=C(Nc1ccccc1)Nc1cnc2ccc(C(=O)NCc3ccncc3)cn2c1=O | 16 | 19 | 10
COc1cc(OC)c(N(C)S(=O)(=O)c2cccc(C(=O)OCC(=O)Nc3ccccc3C(C)=O)c2)cc1Cl | -23 | -15 | -14
O=C(Nc1cccc(-c2ccc(N3CCOCC3)nn2)c1)c1cccc2ccccc12 | 15 | 1 | -3
CN(C)c1cccc(C(=O)Nc2cc(-c3cccnc3)no2)c1 | 51* | 16 | 23
COc1cc2c(cc1OC)C(COc1ccc([N+](=O)[O-])cc1)N(C(=O)COc1ccccc1)CC2 (stereo unspecified) | 2 | 16 | 4
O=S(=O)(c1ccccc1)N1CCN(c2ccc(-c3cccnc3)nn2)CC1 | 49* | -6 | 0
N#Cc1cn2c(nc1-c1ccc(Cl)cc1)nc1ccccc12 | 94* | 77* | 71*
O=C(NCC1CCOCC1)c1nccc2ccccc12 | 13 | 16 | 8
Cc1nnc(-c2cn(CC(=O)NC3CCCCCC3)c3ccccc23)o1 | -8 | -4 | 8
SMILES | USP17 inh | USP30 inh | USP28 inh
COc1ccc(CSc2nc3ccccc3[nH]2)cc1OC | -2 | -7 | 2
c1ccn(Cc2nnc3n2CCCN(CC2CC2)C3)c1 | 0 | 18 | 0
O=C(Nc1cc(Cl)cc(Cl)c1)C(Sc1ncn[nH]1)c1ccccc1 (stereo unspecified) | -2 | -7 | 13
COc1ccc(S(=O)(=O)c2c(C)c(C)n(C(C)C)c2NC(=O)c2ccccc2F)cc1 | 31* | -13 | 0
Cc1ccc(-c2nc(-c3ccccc3)c(S(=O)(=O)CC(=O)Nc3ccc(C)c(C)c3)[nH]2)cc1 | 37* | 1 | 14
CCOc1ccc(CCNC(=O)CCC(=O)Nc2ccc3nc(N4CCN(C)CC4)cc(C)c3c2)cc1OCC | 28 | 54* | 11
CN(Cc1ccccc1Cl)C(=O)c1ccc(-n2cccn2)cc1 | -20 | -14 | 0
O=C(C1CCN(S(=O)(=O)c2cccc3cccnc23)CC1)N1CCC(Cc2ccccc2)CC1 | 26 | 20 | 16
O=C(c1cnc2n1CC(c1cccc(C(F)(F)F)c1)CC2)N1CCNCC1 (stereo unspecified) | -39 | 30* | 4
COc1cccc(NC(=O)c2cc3n(n2)CCCC3)c1 | 1 | -12 | 19
